Compound in the test: CN[C@@H]1C[C@H]2O[C@@](C)([C@@H]1OC)n1c3ccccc3c3c4c(c5c6ccccc6n2c5c31)C(=O)NC4 [staurosporine]
Put plainly: log2 fold change of tryptic peptide abundance, ligand vs vehicle (limited proteolysis) (log2 ratio); higher = more trypsin-susceptible (destabilized). The following applies: ligand concentration: 20 uM; sample: K562 cleared lysate; digestion: 4 min, 22 C (HT-PELSA RT4min, Orbitrap Astral).
UniProt O60331, sequence (O60331 whole entry): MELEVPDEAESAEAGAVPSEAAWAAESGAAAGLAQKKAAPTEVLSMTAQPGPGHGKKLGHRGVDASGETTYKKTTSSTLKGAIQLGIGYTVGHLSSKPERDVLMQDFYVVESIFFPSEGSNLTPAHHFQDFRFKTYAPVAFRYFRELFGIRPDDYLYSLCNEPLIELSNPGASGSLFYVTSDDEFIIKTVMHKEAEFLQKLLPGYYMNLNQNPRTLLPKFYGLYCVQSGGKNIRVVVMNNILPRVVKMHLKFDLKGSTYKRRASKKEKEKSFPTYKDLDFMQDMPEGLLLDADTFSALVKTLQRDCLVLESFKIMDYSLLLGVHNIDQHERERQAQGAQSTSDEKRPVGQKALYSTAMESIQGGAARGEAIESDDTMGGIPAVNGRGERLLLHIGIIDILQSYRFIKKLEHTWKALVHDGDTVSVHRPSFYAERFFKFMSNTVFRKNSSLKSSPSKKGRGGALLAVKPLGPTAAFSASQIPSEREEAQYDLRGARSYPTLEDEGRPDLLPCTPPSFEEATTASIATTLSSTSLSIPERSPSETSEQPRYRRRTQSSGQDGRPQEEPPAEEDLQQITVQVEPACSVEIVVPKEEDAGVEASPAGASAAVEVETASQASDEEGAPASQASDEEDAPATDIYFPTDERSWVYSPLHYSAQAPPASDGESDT
UniProt P55884, sequence (P55884 whole entry): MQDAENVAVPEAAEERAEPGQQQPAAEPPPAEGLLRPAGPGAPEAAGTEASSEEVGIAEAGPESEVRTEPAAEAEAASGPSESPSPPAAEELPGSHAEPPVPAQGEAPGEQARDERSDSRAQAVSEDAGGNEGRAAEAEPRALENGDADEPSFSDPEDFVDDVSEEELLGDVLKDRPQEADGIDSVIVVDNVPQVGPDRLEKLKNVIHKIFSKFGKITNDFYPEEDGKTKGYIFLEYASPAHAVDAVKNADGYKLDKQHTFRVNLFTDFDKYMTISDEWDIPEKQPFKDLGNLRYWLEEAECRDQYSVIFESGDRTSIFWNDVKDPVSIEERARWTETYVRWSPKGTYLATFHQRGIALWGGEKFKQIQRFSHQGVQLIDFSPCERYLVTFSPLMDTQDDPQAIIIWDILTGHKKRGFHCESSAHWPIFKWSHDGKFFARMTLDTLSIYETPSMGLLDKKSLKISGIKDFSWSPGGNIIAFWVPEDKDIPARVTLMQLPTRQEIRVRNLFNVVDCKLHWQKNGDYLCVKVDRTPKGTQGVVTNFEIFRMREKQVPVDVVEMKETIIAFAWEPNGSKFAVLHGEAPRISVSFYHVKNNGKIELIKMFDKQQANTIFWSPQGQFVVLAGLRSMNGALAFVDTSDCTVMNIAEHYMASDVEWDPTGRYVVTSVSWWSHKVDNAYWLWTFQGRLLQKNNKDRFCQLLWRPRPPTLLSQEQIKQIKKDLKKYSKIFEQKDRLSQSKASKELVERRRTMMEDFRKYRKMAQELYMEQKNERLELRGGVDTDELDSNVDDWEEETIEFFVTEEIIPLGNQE
UniProt P22059, sequence (P22059 whole entry): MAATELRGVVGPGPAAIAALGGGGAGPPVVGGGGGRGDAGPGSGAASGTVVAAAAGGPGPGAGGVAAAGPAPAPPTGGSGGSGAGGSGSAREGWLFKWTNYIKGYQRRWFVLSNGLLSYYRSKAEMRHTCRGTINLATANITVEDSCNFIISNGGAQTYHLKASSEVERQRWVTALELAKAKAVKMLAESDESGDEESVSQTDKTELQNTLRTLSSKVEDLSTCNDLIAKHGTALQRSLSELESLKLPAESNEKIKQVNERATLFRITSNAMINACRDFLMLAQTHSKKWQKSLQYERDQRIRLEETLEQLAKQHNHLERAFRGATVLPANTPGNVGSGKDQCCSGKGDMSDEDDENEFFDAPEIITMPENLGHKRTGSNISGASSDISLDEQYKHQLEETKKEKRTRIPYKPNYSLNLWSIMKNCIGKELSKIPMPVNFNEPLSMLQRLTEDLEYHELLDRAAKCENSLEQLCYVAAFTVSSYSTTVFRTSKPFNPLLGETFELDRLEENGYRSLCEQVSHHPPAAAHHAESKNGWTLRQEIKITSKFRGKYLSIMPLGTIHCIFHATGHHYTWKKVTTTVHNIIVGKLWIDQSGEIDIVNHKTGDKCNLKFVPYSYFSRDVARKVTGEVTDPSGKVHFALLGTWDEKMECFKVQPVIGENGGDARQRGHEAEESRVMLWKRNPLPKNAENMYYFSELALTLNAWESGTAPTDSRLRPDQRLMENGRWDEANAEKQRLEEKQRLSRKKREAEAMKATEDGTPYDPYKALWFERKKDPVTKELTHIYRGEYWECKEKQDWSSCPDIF
UniProt O75153, sequence (O75153 whole entry): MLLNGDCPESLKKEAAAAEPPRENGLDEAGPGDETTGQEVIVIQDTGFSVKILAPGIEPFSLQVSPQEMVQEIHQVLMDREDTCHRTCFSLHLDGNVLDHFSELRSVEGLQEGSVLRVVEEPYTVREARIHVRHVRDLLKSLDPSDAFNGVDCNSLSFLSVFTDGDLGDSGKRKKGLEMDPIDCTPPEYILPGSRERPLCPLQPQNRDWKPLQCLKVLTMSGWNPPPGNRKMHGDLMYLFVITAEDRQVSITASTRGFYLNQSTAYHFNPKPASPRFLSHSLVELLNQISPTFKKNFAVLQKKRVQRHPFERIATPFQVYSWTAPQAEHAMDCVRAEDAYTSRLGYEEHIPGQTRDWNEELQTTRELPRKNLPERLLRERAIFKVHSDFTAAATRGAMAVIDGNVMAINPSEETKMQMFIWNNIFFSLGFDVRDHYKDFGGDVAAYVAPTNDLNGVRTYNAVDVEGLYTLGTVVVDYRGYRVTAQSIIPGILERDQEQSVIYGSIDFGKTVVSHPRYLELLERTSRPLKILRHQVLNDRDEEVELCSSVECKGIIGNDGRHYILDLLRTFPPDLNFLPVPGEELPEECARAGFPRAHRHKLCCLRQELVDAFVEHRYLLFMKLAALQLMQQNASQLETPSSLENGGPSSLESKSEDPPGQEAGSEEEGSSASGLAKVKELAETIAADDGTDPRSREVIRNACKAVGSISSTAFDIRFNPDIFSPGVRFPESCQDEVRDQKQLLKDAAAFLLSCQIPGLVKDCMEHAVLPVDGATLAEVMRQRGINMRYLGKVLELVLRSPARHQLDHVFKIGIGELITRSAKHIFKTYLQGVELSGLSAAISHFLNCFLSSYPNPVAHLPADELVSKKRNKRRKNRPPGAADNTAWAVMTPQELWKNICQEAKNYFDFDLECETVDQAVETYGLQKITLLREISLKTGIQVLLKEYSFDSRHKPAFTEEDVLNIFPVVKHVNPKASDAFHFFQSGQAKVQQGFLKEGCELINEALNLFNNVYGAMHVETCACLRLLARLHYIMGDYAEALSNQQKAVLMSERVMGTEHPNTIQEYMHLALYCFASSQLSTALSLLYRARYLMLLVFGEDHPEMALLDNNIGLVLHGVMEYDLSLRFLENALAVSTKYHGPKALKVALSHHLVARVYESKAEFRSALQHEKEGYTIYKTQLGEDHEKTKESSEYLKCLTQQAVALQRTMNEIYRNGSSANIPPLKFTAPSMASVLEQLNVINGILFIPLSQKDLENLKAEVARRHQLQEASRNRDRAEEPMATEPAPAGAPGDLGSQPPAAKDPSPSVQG
UniProt P31321, sequence (P31321 whole entry): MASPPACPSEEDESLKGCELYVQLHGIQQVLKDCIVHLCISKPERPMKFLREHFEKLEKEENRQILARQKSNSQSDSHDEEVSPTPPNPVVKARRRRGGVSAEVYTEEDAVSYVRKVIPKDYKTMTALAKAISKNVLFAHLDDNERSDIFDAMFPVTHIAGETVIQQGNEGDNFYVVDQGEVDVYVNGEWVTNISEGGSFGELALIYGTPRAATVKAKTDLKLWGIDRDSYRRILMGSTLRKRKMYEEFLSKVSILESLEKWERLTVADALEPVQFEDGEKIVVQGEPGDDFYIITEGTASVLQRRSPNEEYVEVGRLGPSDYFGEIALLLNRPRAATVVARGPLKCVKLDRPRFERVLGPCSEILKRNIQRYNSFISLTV
UniProt Q96SU4, sequence (Q96SU4 whole entry): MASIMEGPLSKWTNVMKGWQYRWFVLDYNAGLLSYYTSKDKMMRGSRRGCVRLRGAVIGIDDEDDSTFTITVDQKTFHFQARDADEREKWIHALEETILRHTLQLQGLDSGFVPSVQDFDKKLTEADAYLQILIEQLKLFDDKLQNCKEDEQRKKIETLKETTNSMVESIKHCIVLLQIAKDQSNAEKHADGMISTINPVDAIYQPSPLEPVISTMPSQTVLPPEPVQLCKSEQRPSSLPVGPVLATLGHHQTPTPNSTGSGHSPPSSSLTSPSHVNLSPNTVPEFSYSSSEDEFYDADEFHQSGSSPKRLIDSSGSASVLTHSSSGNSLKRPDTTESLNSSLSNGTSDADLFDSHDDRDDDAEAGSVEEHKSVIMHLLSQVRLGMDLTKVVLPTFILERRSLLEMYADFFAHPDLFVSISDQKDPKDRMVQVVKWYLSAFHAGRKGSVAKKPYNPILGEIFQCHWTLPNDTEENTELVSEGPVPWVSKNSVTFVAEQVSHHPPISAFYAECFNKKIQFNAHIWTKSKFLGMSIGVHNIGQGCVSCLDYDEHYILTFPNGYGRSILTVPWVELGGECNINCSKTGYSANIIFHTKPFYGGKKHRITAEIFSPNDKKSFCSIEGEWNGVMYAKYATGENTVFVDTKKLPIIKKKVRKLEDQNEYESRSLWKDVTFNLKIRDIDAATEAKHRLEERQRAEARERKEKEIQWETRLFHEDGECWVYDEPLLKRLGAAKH
UniProt Q16629, sequence (Q16629 whole entry): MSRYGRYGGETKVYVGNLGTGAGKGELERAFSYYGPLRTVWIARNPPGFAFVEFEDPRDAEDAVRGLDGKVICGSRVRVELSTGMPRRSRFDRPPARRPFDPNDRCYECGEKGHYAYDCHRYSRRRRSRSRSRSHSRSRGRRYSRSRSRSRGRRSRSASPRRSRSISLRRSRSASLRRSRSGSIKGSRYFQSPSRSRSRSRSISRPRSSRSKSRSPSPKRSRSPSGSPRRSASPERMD
Consider “TOP2A (peptide sequence: GESDDFHMDFDSAVAPR, peptide start residue: 1493) (UniProt P11388)”, for which the log2 fold change is -0.599. In the case of “PAK2 (peptide sequence: MTDEEIMEK, peptide start residue: 227) (UniProt Q13177)” it was -2.15. In the case of “USP28 (peptide sequence: FVDPSAALDLLK, peptide start residue: 232) (UniProt Q96RU2)” it was 0.578; in that of “UniProt Q13188 (peptide sequence: AIFMIPTNPPPTFR, peptide start residue: 232)”, -3.02; in that of “UniProt Q9H9C1 (peptide sequence: LLLDLFR, peptide start residue: 239)”, -1.26. Consider “ULK3 (peptide sequence: VIELPLRPLLSR, peptide start residue: 230) (UniProt Q6PHR2)”, for which the log2 fold change was -1.32. Regarding “EIF3B (peptide sequence: PRPPTLLSQEQIK, peptide start residue: 706) (UniProt P55884)”, the log2 fold change was determined as 0.691. In the case of “XRCC5 (peptide sequence: VDEEQMK, peptide start residue: 326) (UniProt P13010)” it was -0.825; in that of “PRKAR1B (peptide sequence: NVLFAHLDDNER, peptide start residue: 135) (UniProt P31321)”, 1.02; in that of “OSBPL9 (peptide sequence: VVLPTFILER, peptide start residue: 391) (UniProt Q96SU4)”, 0.326.

As for “TROAP (peptide sequence: SCLTAIHCFHEAR, peptide start residue: 717) (UniProt Q12815)”, the log2 fold change was 1.24. In the case of “VIM (peptide sequence: MFGGPGTASRPSSSR, peptide start residue: 14) (UniProt P08670)” it was 0.344; in that of “RAF1 (peptide sequence: IGDFGLATVK, peptide start residue: 445) (UniProt P04049)”, 0.416; in that of “UniProt P62269 (peptide sequence: KADIDLTKR, peptide start residue: 47)”, 0.394.

For “PIP5K1C (peptide sequence: DCLVLESFK, peptide start residue: 305) (UniProt O60331)”, the log2 fold change was -0.54. In the case of “CDKL1 (peptide sequence: LCDFGFAR, peptide start residue: 693) (UniProt Q00532)” it was -0.936. In the case of “OSBP (peptide sequence: TRIPYKPNYSLNLWSIMK, peptide start residue: 407) (UniProt P22059)” it was 0.573; in that of “UniProt O75153 (peptide sequence: VVEEPYTVR, peptide start residue: 118)”, 0.461; in that of “UniProt P45984 (peptide sequence: DLKPSNIVVK, peptide start residue: 151)”, -2.08. As for “CHD4 (peptide sequence: SDSEGSDYTPGK, peptide start residue: 103) (UniProt Q14839)”, the log2 fold change was found to be 1.11. In the case of “CAMKK1 (peptide sequence: DIKPSNLLLGDDGHVK, peptide start residue: 275) (UniProt Q8N5S9)” it was -3.71. In the case of “CLIC1 (peptide sequence: IGNCPFSQR, peptide start residue: 21) (UniProt O00299)” it was 0.243. In the case of “SRRM2 (peptide sequence: SLSYSPVER, peptide start residue: 2690) (UniProt Q9UQ35)” it was 0.244; in that of “UniProt Q15208 (peptide sequence: VMEEEGLKDEEKR, peptide start residue: 51)”, 0.382; in that of “UniProt Q16629 (peptide sequence: YFQSPSR, peptide start residue: 189)”, 1.29. Take “CAMKK2 (peptide sequence: FYFQDLIK, peptide start residue: 291) (UniProt Q96RR4)”: the log2 fold change is -2.2. In the case of “UniProt Q8N4C8 (peptide sequence: GNALKEDCIAYICR, peptide start residue: 122)” it was -0.573.
